Laboratory results from the supplement of paper PMC8866396.
± gives the standard deviation of the averaged measurements.

Legend:
[1] = test system: IL-6-GFP PC-9GR; assay: cell viability (CCK-8 OD) relative to DMSO control (fraction of control); higher = more viable cells; settings: compound concentration: 10 uM; treatment time: 48 h
How it was run: (§1)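 Each well's viability is its CCK-8 optical density divided by that of the vehicle control well. The cells, PC-9 and PC-9GR lung cancer lines overexpressing IL-6-GFP from a lentiviral construct, were seeded at 3000 cells/well in 96-well plates and exposed for 48 h to each compound of a purchased 510-compound library at a final 10 μM, in two independent replicates.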

[2] = test system: IL-6-GFP PC-9; assay: as above; settings: compound concentration: 10 uM; treatment time: 48 h
How it was run: as §1

| SMILES | cell viability [1] | cell viability [2] |
| --- | --- | --- |
| COC(=O)NC(C(=O)N1CCCC1c1ncc(-c2ccc(-c3ccc(-c4cnc(C5CCCN5C(=O)C(NC(=O)OC)C(C)C)[nH]4)cc3)cc2)[nH]1)C(C)C (stereo not drawn) | 1.41 ± 0.14 | 1.18 ± 0.11 |
| CCc1cc2c(cc1N1CCC(N3CCOCC3)CC1)C(C)(C)c1[nH]c3cc(C#N)ccc3c1C2=O | 0.732 ± 0.081 | 0.584 ± 0.18 |
| Cc1cc2ncc(C(=O)NCC(C)(C)NCC(=O)N3CCCC3C#N)cn2n1 (stereo not drawn) [Anagliptin] | -0.0161 ± 0.12 | 1.23 ± 0.022 |
| CC(C)(C#N)c1cc(Cn2cncn2)cc(C(C)(C)C#N)c1 [Anastrozole] | 1.15 ± 0.045 | 1.01 ± 0.078 |
| Cc1ccc(C(=O)Nc2ccc(CN3CCN(C)CC3)c(C(F)(F)F)c2)cc1C#Cc1cnc2cccnn12 | 0.464 ± 0.3 | 0.378 ± 0.19 |
| CCCCC(CC)CN1CN(CC(CC)CCCC)CC(C)(N)C1 (stereo not drawn) [Hexetidine] | 1.58 ± 0.49 | 1.15 ± 0.07 |
| Cc1ccc(C(C)C)cc1 [p-Cymene] | 0.822 ± 0.24 | 1.249 ± 0.011 |
| CN(C)C(=O)COC(=O)Cc1ccc(OC(=O)c2ccc(NC(=N)N)cc2)cc1.CS(=O)(=O)O [Camostat Mesilate] | 0.986 ± 0.098 | 1.13 ± 0.049 |
| Cc1nccn1CC1CCc2c(c3ccccc3n2C)C1=O.Cl (stereo not drawn) [Ondansetron HCl] | 1.24 ± 0.19 | 1.18 ± 0.093 |
| COc1ccc2c(c1)nc(S(=O)Cc1ncc(C)c(OC)c1C)[n]2[Na] (stereo not drawn) [Esomeprazole sodium] | 1.26 ± 0.2 | 0.939 ± 0.16 |
| CC1(C)OC2CC3C4CC(F)C5=CC(=O)C=CC5(C)C4(F)C(O)CC3(C)C2(C(=O)CO)O1 (stereo not drawn) [Fluocinolone Acetonide] | 1.26 ± 0.091 | 1 ± 0.015 |
| C[S+](C)CCC(N)C(=O)O.[Cl-] (stereo not drawn) | 1.11 ± 0.29 | 1.08 ± 0.22 |
| CC(C)(C)c1nc(-c2cccc(NS(=O)(=O)c3c(F)cccc3F)c2F)c(-c2ccnc(N)n2)s1 | 1.14 ± 0.12 | 0.77 ± 0.035 |
| O=C(c1cc(Cc2n[nH]c(=O)c3ccccc23)ccc1F)N1CCN(C(=O)C2CC2)CC1 | 1.09 ± 0.081 | 1.16 ± 0.37 |
| Cc1cncc(CN2CCC(=C3c4ccc(Cl)cc4CCc4cccnc43)CC2)c1.O=C(O)/C=C/C(=O)O [Rupatadine Fumarate] | 0.996 ± 0.05 | 1.16 ± 0.17 |
| CNC(=O)c1cc(Oc2ccc(NC(=O)Nc3ccc(Cl)c(C(F)(F)F)c3)c(F)c2)ccn1 [Regorafenib (BAY 73-4506)] | 0.833 ± 0.029 | 0.476 ± 0.11 |
| O=C(O)c1cc(N=Nc2ccc(S(=O)(=O)Nc3ccccn3)cc2)ccc1O [Sulfasalazine] | 1.41 ± 0.088 | 1.22 ± 0.16 |
| CC1=NN(c2ccc(C)c(C)c2)C(=O)/C1=N\Nc1cccc(-c2cccc(C(=O)O)c2)c1O.NCCO.NCCO [Eltrombopag Olamine] | 1.23 ± 0.034 | 0.966 ± 0.02 |
| CCC1=CC2CN(C1)Cc1c([nH]c3ccccc13)C(C(=O)OC)(c1cc3c(cc1OC)N(C)C1C(O)(C(=O)OC)C(OC(C)=O)C4(CC)C=CCN5CCC31C54)C2.O=C(O)C(O)C(O)C(=O)O.O=C(O)C(O)C(O)C(=O)O (stereo not drawn) [Vinorelbine Tartrate] | 0.559 ± 0.13 | 0.566 ± 0.081 |
| CC(=O)OC[C@H]1O[C@@H]([S-])[C@H](OC(C)=O)[C@@H](OC(C)=O)[C@@H]1OC(C)=O.CCP(CC)CC.[Au+] [Auranofin] | 0.00506 ± 0.12 | 0.0702 ± 0.04 |
| CC(Oc1cc(-c2cnn(C3CCNCC3)c2)cnc1N)c1c(Cl)ccc(F)c1Cl [(S)-crizotinib] | 0.458 ± 0.15 | 0.756 ± 0.12 |
| CC(C(=O)[O-])c1cccc(Oc2ccccc2)c1.CC(C(=O)[O-])c1cccc(Oc2ccccc2)c1.[Ca+2] (stereo not drawn) [Fenoprofen Calcium] | 1.26 ± 0.064 | 0.938 ± 0.013 |
| COc1cc2c(Oc3ccc4[nH]c(C)cc4c3F)ccnc2cc1OCC1(N)CC1.Cl.Cl [Anlotinib (AL3818) dihydrochloride] | 0.463 ± 0.024 | 0.575 ± 0.056 |
| CCC(C)(Oc1ccc(C2(c3ccc(OC(C)(CC)C(=O)O)cc3)CCCCC2)cc1)C(=O)O (stereo not drawn) [Clinofibrate] | 1.17 ± 0.14 | 1.23 ± 0.42 |
| COC1OC2OC3(C)CCC4C(C)CCC(C1C)C24OO3 (stereo not drawn) [Artemether] | 1.29 ± 0.17 | 1.29 ± 0.052 |
| CCOc1ccccc1OCCNC(C)Cc1ccc(OC)c(S(N)(=O)=O)c1 (stereo not drawn) [Tamsulosin] | 1.37 ± 0.042 | 1.316 ± 0.0058 |
| Cl.Nc1ccn(C2OC(CO)C(O)C2(F)F)c(=O)n1 (stereo not drawn) [Gemcitabine HCl] | 0.596 ± 0.012 | 0.566 ± 0.046 |

| SMILES | cell viability [1] | cell viability [2] |
| --- | --- | --- |
| C/C=C(/C(=C/C)c1ccc(O)cc1)c1ccc(O)cc1 [Dienestrol] | 1.06 ± 0.025 | 1.16 ± 0.093 |
| COc1cc(C(=O)NS(=O)(=O)c2ccccc2C)ccc1Cc1cn(C)c2ccc(NC(=O)OC3CCCC3)cc12 [Zafirlukast] | 1.31 ± 0.026 | 0.967 ± 0.023 |
| Cc1cnc(NC(=O)C2=C(O)c3ccccc3S(=O)(=O)N2C)s1 [Meloxicam] | 1.2096 ± 0.0007 | 1.4 ± 0.41 |
| CN(C)CCOC(c1ccc(Cl)cc1)c1ccccn1.O=C(O)/C=C\C(=O)O (stereo not drawn) [CarbinoxaMine Maleate] | 1.2 ± 0.26 | 1.07 ± 0.066 |
| COC(=O)c1cc(OC)c2c(c1-c1c(CO)cc(OC)c3c1OCO3)OCO2 [Bicyclol] | 1.16 ± 0.29 | 0.934 ± 0.097 |
| Cc1cn(-c2cc(NC(=O)c3ccc(C)c(Nc4nccc(-c5cccnc5)n4)c3)cc(C(F)(F)F)c2)cn1 [Nilotinib (AMN-107)] | 1.22 ± 0.089 | 1.135 ± 0.0089 |
| CCc1cccc2c3c([nH]c12)C(CC)(CC(=O)O)OCC3 (stereo not drawn) [Etodolac] | 1.22 ± 0.018 | 0.989 ± 0.076 |
| CC1(C(=O)O)CCC2(C)CCC3(C)C(=CC(=O)C4C5(C)CCC(OC6OC(C(=O)O)C(O)C(O)C6OC6OC(C(=O)O)C(O)C(O)C6O)C(C)(C)C5CCC43C)C2C1.N (stereo not drawn) [Ammonium Glycyrrhizinate] | 1.42 ± 0.25 | 1.31 ± 0.014 |
| COc1ccc2cc1Oc1ccc(cc1)CC1c3cc(c(OC)cc3CCN1C)Oc1c(O)c(OC)cc3c1C(C2)N(C)CC3 (single isomer, unassigned; (+)) [(+)-Fangchinoline] | 0.731 ± 0.36 | 0.678 ± 0.23 |
| CC(C)c1nc(CN(C)C(=O)NC(CCN2CCOCC2)C(=O)NC(CCC(Cc2ccccc2)NC(=O)OCc2cncs2)Cc2ccccc2)cs1 (stereo not drawn) [Cobicistat (GS-9350)] | 0.989 ± 0.11 | 1.14 ± 0.22 |
| Cc1c(C(=O)Nc2ccc(N3CC(C)OC(C)C3)nc2)cccc1-c1ccc(OC(F)(F)F)cc1 (stereo not drawn) [Sonidegib (Erismodegib, NVP-LDE225)] | 1.05 ± 0.049 | 1.0769 ± 0.001 |
| CCC1(O)CC2CN(CCc3c([nH]c4ccccc34)C(C(=O)OC)(c3cc4c(cc3OC)N(C=O)C3C(O)(C(=O)OC)C(OC(C)=O)C5(CC)C=CCN6CCC43C65)C2)C1.O=S(=O)(O)O (stereo not drawn) [Vincristine sulfate] | 0.587 ± 0.086 | 0.553 ± 0.11 |
| CCC1/C=C(\C)CC(C)CC(OC)C2OC(O)(C(=O)C(=O)N3CCCCC3C(=O)OC(/C(C)=C/C3CCC(Cl)C(OC)C3)C(C)C(O)CC1=O)C(C)CC2OC (stereo not drawn) [Pimecrolimus] | 1 ± 0.18 | 1.02 ± 0.071 |
| Cl.Cl.Cl.Cl.Cl.Cl.Cl.Cl.c1cc(CN2CCCNCCNCCCNCC2)ccc1CN1CCCNCCNCCCNCC1 [Plerixafor 8HCl (AMD3100 8HCl)] | 1.04 ± 0.12 | 1.13 ± 0.1 |
| C=C1C(=O)OC2C1CCC(=C)C1CCC(=C)C12 (stereo not drawn) [Dehydrocostus Lactone] | 0.75 ± 0.052 | 0.808 ± 0.077 |
| COc1ccc2c(c1)nc(S(=O)Cc1ncc(C)c(OC)c1C)[n]2[Na] (stereo not drawn) [Omeprazole Sodium] | 0.872 ± 0.13 | 0.963 ± 0.16 |
| O=C1Nc2ccccc2/C1=C1\Nc2ccccc2C1=O [Indirubin] | 1.28 ± 0.29 | 0.916 ± 0.059 |
| CC1CC2C3CC(F)C4=CC(=O)C=CC4(C)C3(F)C(O)CC2(C)C1(OC(=O)c1ccco1)C(=O)SCF (stereo not drawn) [fluticasone furoate] | 0.711 ± 0.089 | 0.961 ± 0.27 |
| CCCC(=O)OC1(C(=O)CO)CCC2C3CCC4=CC(=O)CCC4(C)C3C(O)CC21C (stereo not drawn) [Hydrocortisone butyrate] | 0.857 ± 0.11 | 1.08 ± 0.073 |
| COc1c(-c2ccc3cc(NS(C)(=O)=O)ccc3c2)cc(-n2ccc(=O)[nH]c2=O)cc1C(C)(C)C [Dasabuvir(ABT-333)] | 0.7838 ± 0.0059 | 0.9253 ± 0.0086 |
| C/C=C(/C)C(=O)OC1C(OC(C)=O)C2(CO)C(O)CC3(C)C(=CCC4C5(C)CCC(OC6OC(C(=O)O)C(OC7OC(CO)C(O)C(O)C7O)C(O)C6OC6OC(CO)C(O)C(O)C6O)C(C)(CO)C5CCC43C)C2CC1(C)C (stereo not drawn) [Escin] | 0.999 ± 0.079 | 1.14 ± 0.22 |
| Cc1nc(Nc2ncc(C(=O)Nc3c(C)cccc3Cl)s2)cc(N2CCN(CCO)CC2)n1 [Dasatinib] | 0.953 ± 0.026 | 0.206 ± 0.2 |
| O=C(Nc1cnn2ccc(N3CCCC3c3cc(F)ccc3F)nc12)N1CCC(O)C1.O=S(=O)(O)O (stereo not drawn) [Larotrectinib (LOXO-101) sulfate] | 0.802 ± 0.05 | 1.14 ± 0.12 |
| CCN1CCN(Cc2ccc(Nc3ncc(F)c(-c4cc(F)c5nc(C)n(C(C)C)c5c4)n3)nc2)CC1 [Abemaciclib] | 0.668 ± 0.14 | 0.746 ± 0.094 |
| CCC1(O)C(=O)OCc2c1cc1n(c2=O)Cc2cc3cc(O)ccc3nc2-1 (stereo not drawn) [Hydroxy Camptothecine] | 0.38 ± 0.2 | 0.404 ± 0.042 |
| CNC(=O)c1ccc(N2C(=S)N(c3ccc(C#N)c(C(F)(F)F)c3)C(=O)C2(C)C)cc1F [Enzalutamide (MDV3100)] | 1.04 ± 0.077 | 0.808 ± 0.099 |
| CC(CCC(=O)NCCS(=O)(=O)O)C1CCC2C3C(O)CC4CC(O)CCC4(C)C3CCC12C (stereo not drawn) [Tauroursodeoxycholic Acid (TUDCA)] | 1.2 ± 0.37 | 1.24 ± 0.23 |
